Assay outcomes as filed in PubChem BioAssay.
Only some compounds are listed: those with a hit (about 21% of all), similar ones and a draw of the others.
Pf growth 48h: Primary qHTS for delayed death inhibitors of the malarial parasite plastid, 48 hour incubation; P. falciparum luciferase growth in erythrocytes, 48 h; Potency, µM (highest dose often 28.7 µM), for inactives: at the top dose activity change, negative = inhibition, most hits filed as inhibitors; actives 5.9% (n = 310,000); also: potency is read from the fitted curve at half-maximal effect; % is scaled to controls: 0 for no effect and ±100 for the full control effect
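Luciferase-expressing P. falciparum in infected erythrocytes (2% hematocrit, 0.1% parasitemia final) in RPMI 1640/0.5% Albumax were exposed to compound for 48 hours at 37 C, 5% CO2; growth read as luminescence.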
Pf growth 96h: Primary qHTS for delayed death inhibitors of the malarial parasite plastid, 96 hour incubation; P. falciparum luciferase reporter growth, 96 h; Potency, µM (highest dose often 28.7 µM), without a hit: top-dose activity change, negative = inhibition, actives largely listed as inhibitors; actives 6.9% (n = 320,000); AID 504834, 2011; also: potency is read from the fitted curve at half-maximal effect; % is scaled to controls: 0 for no effect and ±100 for the full control effect
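P. falciparum expressing integrated firefly luciferase grown in erythrocytes (2% hematocrit, 0.05% parasitemia final) with compounds for 96 hours at 37 C, 5% CO2. Growth inhibition read as loss of luminescence after adding luciferase detection reagent.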
Shiga inhibitor: A qHTS for Small Molecule Inhibitors of Shiga Toxin; inhibition, % at 38.7 µM; Vero cells, Shiga toxin protein synthesis inhibition reporter; actives 9.2% (n = 290,000); in the data active = inhibition mostly above about 28%, no sharp cut-off; inactive = mostly below about 43%; also: 0% is about no effect
CHX counter: Cycloheximide Counterscreen for Small Molecule Inhibitors of Shiga Toxin. cell reporter, cycloheximide protein synthesis inhibition counterscreen. max response, %. actives 12% (n = 300,000); in the data active = max response mostly above about 13%, no sharp cut-off; inactive = mostly below about 14%; also: read at 38.3 µM for the half of the compounds with a filed dose; 0% is about no effect
Sm TGR block: qHTS Assay for the Inhibitors of Schistosoma Mansoni Peroxiredoxins; purified TGR, DTNB reduction, TNB absorbance 405 nm; Potency, µM (series often up to 114 µM), without a hit: at the top dose activity change, negative = inhibition, hits mostly inhibitors; actives 3% (n = 360,000); also: potency is read from the fitted curve at half-maximal effect; % is scaled to controls: 0 for no effect and ±100 for the full control effect; nearly all actives have a fitted effect of over 60% in size
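TGR 20 nM + NADPH 100 uM (dispensed conc.), cpd preinc 15 min RT; start with NADPH (500 uM addition) then DTNB (15 mM addition). Kinetic TNB absorbance, 405 nm filter. Four-parameter Hill fit across titration.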
NS1 function inh: qHTS Assay for Inhibitors of Influenza NS1 Protein Function; Potency, µM (series often up to 46.1 µM), for inactives: top-dose activity, positive = more growth; actives 0.4% (n = 270,000); calls by dose curve; also: potency is read from the fitted curve at half-maximal effect; actives are rising curves; nearly all actives have a fitted effect of over 50% in size
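OD600 was taken as the measure of yeast growth restored by compound in an NS1-expressing S. cerevisiae strain. Cells had been washed out of glucose medium and diluted 1:100 into galactose -URA medium, pH 6.0.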
Starred values were filed as active, the others as inactive. Unless noted, calls follow the shape of the dose curve; as a rule, active = well fitted curve in the direction sought with a large enough effect; inconclusive = small, poorly fitted or top-dose-only effect, or another doubt; inactive = no such curve, though single readings can be large; an effect the other way counts as inactive or inconclusive.

Screening COc1ccc(NC(=O)Nc2nnc(C)s2)cc1 returned Sm TGR block 11%.
`CCc1ccc(S(=O)(=O)/N=C2\C=CC(=O)c3ccccc32)cc1` gave Pf growth 48h 2.3µM*, Pf growth 96h inconclusive, Shiga inhibitor -8, CHX counter 1 and Sm TGR block 8.9µM*.
Screening Cc1oc2c(c1C(=O)Nc1ccc(OC(F)(F)F)cc1)C1=NCCN1C=N2 returned Sm TGR block -6%.
Cc1c(C(=O)N(C)C)sc2nc(-c3ccccn3)[nH]c(=O)c12 was read as Pf growth 96h -20%, Shiga inhibitor 14, CHX counter 11, Sm TGR block 0% and NS1 function inh -2%.
`COc1ccccc1/C=N/NC(=O)c1cccc(NC(=O)c2ccccc2C)c1` gave Pf growth 48h 13%, Pf growth 96h inconclusive, Shiga inhibitor -6, CHX counter 1, Sm TGR block -6% and NS1 function inh 5%.
`CCC(=O)n1nc(-c2ccc(Cl)cc2)nc1NCc1ccccc1` gave Pf growth 96h inconclusive, Shiga inhibitor -4, CHX counter -1, Sm TGR block 6% and NS1 function inh 5%.
Screening Cc1ccc2[nH]c3c(c2c1)CCC3=O returned Pf growth 48h -2%, Pf growth 96h -11%, Shiga inhibitor 16, CHX counter 10, Sm TGR block 5% and NS1 function inh -59%.
Screening COc1cccc(COc2ccc3ccc(=O)oc3c2)c1 returned Pf growth 48h 139%, Pf growth 96h 163%, Shiga inhibitor 65*, CHX counter 35*, Sm TGR block -3% and NS1 function inh -7%.
For O=C(CSc1nnc(CNC(=O)c2c(F)cccc2F)o1)NCCc1ccccc1 the results were Pf growth 48h -6%, Pf growth 96h 11%, Shiga inhibitor -5, CHX counter -3, Sm TGR block -17% and NS1 function inh 6%.
Cn1cc(C=C2C(=O)OC3(CCCCC3)OC2=O)c2ccccc21 was read as Pf growth 48h inconclusive, Pf growth 96h 2%, Shiga inhibitor -4, CHX counter -2, Sm TGR block -4% and NS1 function inh 2%.
For CCOc1ccccc1N=C1SC(CC(=O)Nc2ccc(OC)cc2OC)C(=O)N1CCC1=CCCCC1 (stereo not drawn) the results were Pf growth 48h inconclusive, Pf growth 96h 4.1µM*, Shiga inhibitor -6, CHX counter 4, Sm TGR block -8% and NS1 function inh 5%.
For CCOc1ccc(/C=C2\CCc3ccccc3C2=O)cc1 the results were Pf growth 48h 25%, Pf growth 96h inactive, Shiga inhibitor 71*, CHX counter 30*, Sm TGR block 21% and NS1 function inh -2%.
CC1(CCBr)C(=O)N(c2ccccc2)c2ccccc21 (stereo not drawn) was read as Pf growth 48h -13%, Pf growth 96h 13µM*, CHX counter -3, Sm TGR block -28% and NS1 function inh 17%.
For CCN(CC)S(=O)(=O)c1cccc(-c2nnc(SCC(=O)NC)n2N)c1 the results were Pf growth 48h 23%, Pf growth 96h -2%, Shiga inhibitor -10, CHX counter 3, Sm TGR block 9% and NS1 function inh 7%.
For O=C1CCC(=O)N1CCCCCc1nc(-c2ccccc2)no1 the results were Pf growth 48h 92%, Shiga inhibitor 64, CHX counter 41*, Sm TGR block 2% and NS1 function inh -15%.
CC(C)=C[C@H]1[C@@H](COC(=O)c2ccccc2Cl)C1(C)C was read as NS1 function inh -8%.
CN(C(=O)c1ccccc1-c1ccccc1C(=O)O)c1ccccc1 was read as Pf growth 48h -2%, Pf growth 96h inconclusive, Shiga inhibitor -2, CHX counter -5, Sm TGR block 13% and NS1 function inh -6%.
Screening CCn1c(=S)[nH]c2sc3c(c2c1=O)CCCC3 returned Pf growth 48h inconclusive, Pf growth 96h 7%, Shiga inhibitor 11, CHX counter -1, Sm TGR block -24% and NS1 function inh 0%.
Screening O=C(CNC(=O)c1[nH]cnc1C(=O)NC(c1ccccc1)c1ccccc1)OCc1ccccc1 returned Pf growth 48h inconclusive, Pf growth 96h 1.9µM*, Shiga inhibitor 6, CHX counter 5, Sm TGR block -4% and NS1 function inh inconclusive.
Screening CCCS(=O)(=O)c1c(S(=O)(=O)CCC)c2c(C)cccn2c1C(=O)OC returned Pf growth 48h -2%, Pf growth 96h 6%, Shiga inhibitor -9, CHX counter -3, Sm TGR block 10µM* and NS1 function inh -2%.
COc1ccccc1CN1CC(C(=O)NCc2c(F)ccc(C)c2F)CCC1=O (stereo not drawn) was read as Pf growth 48h -2%, Pf growth 96h inconclusive, Shiga inhibitor 82*, CHX counter 47*, Sm TGR block 1% and NS1 function inh 12%.
For CCC1Cc2c(nc(N)c3c(N)nc(N4CCCCC4)c(C#N)c23)O1 (stereo not drawn) the results were Pf growth 48h inconclusive, Pf growth 96h inconclusive, Shiga inhibitor -6, CHX counter -1, Sm TGR block 5% and NS1 function inh 4%.
CCc1ccccc1NC(=O)N[C@@H](C)C(=O)OC was read as Pf growth 48h 14%, Pf growth 96h 3%, Shiga inhibitor 1, CHX counter -2, Sm TGR block 16% and NS1 function inh -4%.
Screening CC(C)C(c1nnnn1C(C)(C)C)N1CCC(Cc2ccccc2)CC1 (stereo not drawn) returned Pf growth 48h 9.3µM*, Pf growth 96h 51%, Shiga inhibitor -9, CHX counter -5, Sm TGR block 0% and NS1 function inh inconclusive.
`Cc1ccccc1C(=O)c1cccn1CC(=O)NCc1ccccc1` gave Pf growth 48h 28%, Pf growth 96h 1%, Shiga inhibitor 30*, CHX counter 26* and Sm TGR block 0%.
`O=C1NNC(=O)C2C3C=CC(C4CC34)C12` (stereo not drawn) gave Pf growth 96h 20%, Shiga inhibitor 7, CHX counter 1, Sm TGR block 15% and NS1 function inh 6%.
For CCOC(=O)c1cc(-c2ccccc2)n(CC(=O)Nc2cc(Cl)c(OC)cc2OC)c1C the results were Sm TGR block 4%.
For CCOC(=O)CCCCC(=O)c1[nH]c(=O)[nH]c1CSc1nc2ccccc2[nH]1 the results were Pf growth 48h inconclusive, Pf growth 96h 24%, Shiga inhibitor 11, CHX counter 7, Sm TGR block 3.2µM* and NS1 function inh inconclusive.
